# Compound activity (PubChem BioAssay)
# Only some compounds are listed: those with a hit (about 7.5% of all), similar ones and a draw of the others.
# FLuc counter: inhibits or activates purified firefly luciferase, miR-21 counter-screen | purified FLuc, Km substrates, luminescence inhibition | Potency, µM (doses to about 57.5 µM), for inactives: top-dose activity change, negative = inhibition, most hits filed as inhibitors | 360,000 compounds, 6.9% hits | AID 588342;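 also: plate controls were vehicle for no effect and reference inhibitor for full effect; nearly all actives have a fitted effect of over 55% in size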
# Target sequence (P08659 whole entry, looked up): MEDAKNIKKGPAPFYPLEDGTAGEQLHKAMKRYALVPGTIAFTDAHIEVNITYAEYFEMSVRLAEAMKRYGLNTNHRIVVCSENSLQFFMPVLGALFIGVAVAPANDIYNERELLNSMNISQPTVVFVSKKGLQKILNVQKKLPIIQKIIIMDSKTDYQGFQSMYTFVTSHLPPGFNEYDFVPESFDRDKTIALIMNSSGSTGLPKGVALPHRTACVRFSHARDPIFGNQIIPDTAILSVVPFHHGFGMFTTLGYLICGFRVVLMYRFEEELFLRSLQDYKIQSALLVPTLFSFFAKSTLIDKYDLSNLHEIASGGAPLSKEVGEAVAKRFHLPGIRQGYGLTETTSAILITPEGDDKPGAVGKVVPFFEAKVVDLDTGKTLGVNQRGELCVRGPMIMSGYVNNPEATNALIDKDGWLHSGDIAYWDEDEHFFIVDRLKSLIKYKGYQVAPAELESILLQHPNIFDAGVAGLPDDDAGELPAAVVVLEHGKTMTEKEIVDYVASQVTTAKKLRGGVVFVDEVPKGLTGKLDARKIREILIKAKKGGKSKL
#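 Purified P. pyralis luciferase (10nM final) with 10uM D-luciferin and 10uM ATP (Km levels) in 50mM Tris acetate pH 7.5, 10mM Mg acetate, 0.01% Tween-20, 0.05% BSA; qHTS 6-point titration, ~60 µM downward; luminescence read.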
# ELG1 genotox: induces genotoxicity in HEK293T cells with luciferase-tagged ELG1 | HEK293T ELG1-luciferase reporter, luminescence, 16 h | Potency, µM (top dose mostly 46 µM), inactives show at the top dose activity change, positive = activation, usual class: activators | 330,000 compounds, 1.3% hits; also: % of control where 0% means no effect; nearly all actives have a fitted effect of over 60% in size
#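 Reporter readout depends on ELG1 protein level, which increases with genetic stress. After 16 hr compound exposure at 37 °C, luciferase activity was quantified using ONE-Glo.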
# NPC1 promoter act: activates the NPC1 promoter; Huh7 NPC1 promoter luciferase reporter, 24 h; Potency, µM (series often up to 9.22 µM), without a hit: top-dose activation, most hits filed as activators; 320,000 compounds, 2.4% hits; also: % of control where 0% means no effect; nearly all actives have a fitted effect of over 60% in size
#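 Stably transfected Huh7 (NPC1 promoter→luciferase), 1500 cells/well in Opti-MEM + 10% FBS, 2 h settle, then compound 24 h at 37 °C. Luminescence after 10 min with Amplite reagent.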
# Rab9 prom act: activates the Rab9 promoter | Potency, µM (top dose mostly 9.22 µM), for the others: at the top dose activation, negative = inhibition, most hits filed as activators | 320,000 compounds, 2.8% hits | Huh7 Rab9 promoter-luciferase reporter, luminescence, 24 h; also: % of control where 0% means no effect; nearly all actives have a fitted effect of over 60% in size
#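 Rab9 promoter-driven luciferase in stably transfected Huh7 cells; 1500 cells/well rested 2 h, exposed to compound in DMSO for 24 h at 37 °C, 5% CO2. Luminescence read 10 min after adding luciferase reagent at ambient temperature.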
# Luc counter: blocks Kinase-Glo luciferase, a counter-screen artifact; Q27757; Kinase-Glo luciferase, ATP luminescence, 8 min; Potency, µM (titrated, usually from 38.3 µM), without a hit: at the highest dose activity change, negative = inhibition, most hits filed as inhibitors; 200,000 compounds, 0.28% hits; also: % is scaled to controls: 0 for no effect and ±100 for the full control effect; nearly all actives have a fitted effect of over 60% in size
#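 Compound is pinned into ATP-containing buffer (10 uM ATP, imidazole pH 7.2, 7 mM MgCl2). Kinase-Glo luciferase reagent is then added. Light output is recorded following an 8-min room-temperature incubation.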
# SMN2 splice up: increases expression of the SMN2 splice variant. HEK293 SMN2-luciferase splicing reporter, luminescence, 30-36 h. Potency, µM (series often up to 46.1 µM), inactives show top-dose activity change, positive = activation, usual class: activators. 210,000 compounds, 2.8% hits; also: % of control where 0% means no effect; nearly all actives have a fitted effect of over 55% in size
#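 qHTS luciferase splicing reporter: luminescence rises when SMN2 exon 7 is included in transfected HEK293 cells. Compound exposure lasted 30-36 h at 37C, with 4.5 mM final sodium butyrate as control, followed by a ONE-Glo read.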
# Active calls of the source: *; ? = inconclusive; / = no result shown; [ ] = another dose, or the depositor's remark. Calls follow the shape of the dose curve; as a rule, active = well fitted curve in the direction sought with a large enough effect; inconclusive = small, poorly fitted or top-dose-only effect, or another doubt; inactive = no such curve, though single readings can be large; an effect the other way counts as inactive or inconclusive. Potency is read from the fitted curve at half-maximal effect.
SMILES,FLuc counter,ELG1 genotox,NPC1 promoter act,Rab9 prom act,Luc counter,SMN2 splice up
Cc1c(-c2cccc(Cl)c2)nc2ccccc2c1C(=O)OCC(=O)Nc1ccc2c(c1)OCO2,-9.9%,-6.8%,-0.3%,-2.9%,-0.9%,-12.3%
O=C(N/N=C/c1ccc(O)cc1)Nc1cccc2nsnc12,12µM*,1.1%,10.7%,27.9%,-1.8%,/
Cn1c(=NC(=O)c2cccc([N+](=O)[O-])c2)sc2ccccc21,0.338µM*,0.82µM*,?,2.82µM*,-4.4%,1.58µM*
CN(C)c1ccc(N=c2sc3ccccc3n2C)cc1,6.01µM*,6.51µM*,?,?,-5.9%,-4.9%
COc1ccc(C(=O)Nc2ccc(-c3n[nH]c(=S)o3)cc2)cc1,3.01µM*,?,29.3%,?,/,/
CCCOC(=O)c1ccc(NC(=O)Cc2cccs2)cc1,19µM*,?,?,?,/,/
O=C(Nc1nnc(SCC(=O)N2CCCCC2)s1)c1ccccc1F,23.9µM*,10.3%,12.1%,16.7%,/,/
COC(=O)c1c(NC(=O)c2ccco2)sc(C(=O)Nc2ccc(F)cc2)c1C,-1.7%,?,1.58µM*,1.58µM*,1.3%,?
COC(=O)CSc1ccc2c(N)c(C(=O)OC)sc2c1,19µM*,-0.4%,-2.4%,2.3%,-4.0%,?
CCOc1ccccc1NC(=O)Cn1c(=O)ccc2cc(S(=O)(=O)N3CCC(C)CC3)ccc21,-7.3%,/,/,/,/,/
O=C(NCc1ccc2c(c1)OCO2)C1CCN(c2nccc(C(F)(F)F)n2)CC1,-1.2%,1.7%,-5.0%,-5.1%,/,/
Cc1cccc(N2CC(c3nc4ccccc4n3CCC3CCCCC3)CC2=O)c1 (centres undefined),-0.9%,/,/,/,/,/
COc1ccc(C[C@@H]2C(=O)N[C@H](C)C(=O)N(C)[C@@H]3Cc4ccc(cc4)Oc4cc(ccc4O)C[C@H](C(=O)N[C@@H](C)C(=O)N[C@H](C)C(=O)N2C)N(C)C3=O)cc1,/,/,/,/,-7.6%[7.66 µM],-103.0%[9.22 µM]
CSc1nnc(C)c(=O)n1COC(=O)c1ccc(S(=O)(=O)N2CCCC2)cc1,2.6%,0.8%,13.1%,1.8%,-2.5%,-2.5%
CCc1nn2c(=O)c(S(=O)(=O)Nc3ccc(C)cc3C)c(C)nc2s1,-0.9%,/,/,/,/,-17.8%
CCCN=C(C)c1c(-c2ccccc2)[nH]n(-c2nc3ccccc3s2)c1=O,?,-12.5%,?,26.3%,20.4%,-34.4%
CCOc1ccc(N(C(=O)c2ccc(OC)cc2)S(=O)(=O)c2ccc3c(c2)n(C)c(=O)n3C)cc1,-5.7%,/,/,/,/,-7.6%
CCC1CCCCN1C(=O)CSc1nc2c([nH]c3ccccc32)c(=O)n1-c1cccc(OC)c1 (centres undefined),-0.8%,/,/,/,/,/
COc1ccc(-n2cc(C(=O)N(CCN(C)C)Cc3ccccc3)c3ccccc3c2=O)cc1,-5.7%,/,/,/,/,/
C/C=C\C=C/C(=O)Nc1cccc(C2=NOC3(C2)C[C@@H](C(N)=O)N(C(=O)/C=C/CC)C3)c1 (some centres undefined),16.9µM*,4.5%,1.7%,10.4%,/,/
O=C(Nc1ccc(Nc2ccccc2)cc1)c1ccco1,7.57µM*,9.2µM*,?,0.562µM*,0.4%,12.6µM*
COC(=O)Cc1nc(NC(=O)c2cccs2)sc1C,16.9µM*,14.9%,?,?,/,/
CCNC(=S)NNC(=O)c1cc(-c2ccccc2C)nc2ccccc12,16.9µM*,-5.9%,-6.7%,-4.1%,-1.0%,-8.6%
CCN(CC(=O)Nc1ccc2c(c1)OCCO2)C(=O)/C=C/c1ccc(F)cc1,16.9µM*,?,-0.2%,27.3%,1.0%,22.5%
COc1ccccc1OCCSc1nnnn1-c1ccc(C)cc1,16.9µM*,?,15.3%,-4.9%,2.9%,?
CCCC(=O)Nc1ccccc1NC(=O)c1ccc(OCC)cc1,1.2%,-3.3%,-7.5%,0.6%,1.5%,-9.3%
COc1cc(/C=C/C(=O)c2ccc(NS(=O)(=O)c3ccc(C)cc3)cc2)cc(OC)c1O,-3.3%,-8.5%,-4.4%,-5.2%,-2.1%,-100.1%
NC(=O)c1ccccc1NC(=O)c1ccccc1Cl,-16.6%,5.4%,1.7%,2.3%,/,/
CC1=NN(c2ccc(C)cc2)C(=O)/C1=C\C=C\c1ccccc1,?,-7.7%,0.5%,1.2%,-7.5%,-37.5%
